Results taken from PubChem BioAssay AID602252 (Broad Institute, 2012).
In all, about 300,000 compounds went through this assay and about 2,700 (0.9%) were called active.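 How the source made its calls: active means mean inhibition of at least 30% with at least half of replicates also reaching 30%; inconclusive means no clear call, values can overlap the other calls; inactive means the rest.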 The sample as a whole holds a higher share of actives than the screen did.

What follows are compounds tested against Golgi-associated PDZ and coiled-coil motif-containing protein (Homo sapiens) (UniProt Q9HD26) (assay: untagged CAL PDZ binding inhibitors, primary screen, biochemical, fluorescence polarization, HTS (AID 602252;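 further: 0% = DMSO neutral control and 100% = excess unlabeled competitor peptide PRC23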)). Conditions: purified CAL PDZ, TMR-peptide fluorescence polarization, 1 h; at 24.9 µM; active compounds read high.

Which inhibition does the source give for Cn1cccc1/C=C1\SC(=S)N(NC(=O)c2ccc(Cl)cc2)C1=O here?
The inhibition was 64.1% (active).

For CC(=O)Nc1ccc(NC(=S)NC(=O)c2ccc([N+](=O)[O-])c(C)c2)cc1, which inhibition is on record?
The inhibition was -0.773% (inactive).

With COc1cc(C(=O)OCC(=O)NC23CC4CC(CC(C4)C2)C3)cc(OC)c1OC as the compound, how does the inhibition read?
The inhibition was -3.34% (inactive).

For O=C(CN1CCN(c2ccccn2)CC1)NC1CCCCC1, which inhibition is on record?
Its inhibition is 11.4% (inactive).

With COc1ccccc1N1CCN(/N=C/c2ccc(O)cc2O)CC1 as the compound, how does the inhibition read?
Its inhibition is 77.6% (active).

With C=CCNC(=S)N1CCN(CCN=Cc2c(C)[nH]n(-c3ccc([N+](=O)[O-])cc3)c2=O)CC1 as the compound, how does the inhibition read?
The inhibition was -1.05% (inactive).

Which inhibition does the source give for COc1ccc(N=C2C=CC(=O)O2)cc1 here?
The inhibition was -18.5% (inactive).

Which inhibition does the source give for CCOC(=O)c1c(-c2cccc(C)c2)csc1NC(=O)c1c(-c2ccccc2)noc1C here?
The inhibition was -0.763% (inactive).

Which inhibition does the source give for O=C1NCC(Nc2ccccc2)C(=O)N1 (stereo not drawn) here?
The inhibition was 1.56% (inactive).

Which inhibition does the source give for COc1ccc(CNC(=O)COc2ccccc2C(=O)c2cnn(-c3ccccc3)c2)cc1OC here?
The inhibition was -9.89% (inactive).

For CCCCCC1CC(COc2ccccc2)OC1=O (stereo not drawn), which inhibition is on record?
Its inhibition is 8.53% (inactive).

How did the inhibition turn out when Cc1cnc(NC(=O)c2ccc(Cl)nc2)s1 was run?
Its inhibition is 5.61% (inactive).

Cc1cc(C)c2c(-n3cccc3)c(C(=O)NNS(=O)(=O)c3ccc(F)cc3)sc2n1 was tested. Which inhibition did it give?
Its inhibition is 44.4% (active).

For CC1CN(C(=O)c2ccc([N+](=O)[O-])s2)CC(C)O1 (stereo not drawn), which inhibition is on record?
The inhibition was 0.023% (inactive).

For COc1ccc(CCNC(=O)c2ccc3c(c2)NC(=O)C(N2CCOCC2)S3)cc1OC (stereo not drawn), which inhibition is on record?
The inhibition was -1.17% (inactive).

For CCCNC(=O)c1c(Cl)cnn1-c1ccc(C)cc1, which inhibition is on record?
The inhibition was 4.34% (inactive).

CCCCNC(=O)c1ccc(-n2c(=S)[nH]c3ccccc3c2=O)cc1 was tested. Which inhibition did it give?
Its inhibition is 41.5% (active).

With COc1cccc(CC(=O)Nc2nc(-c3ccc(OC)c(OC)c3)cs2)c1 as the compound, how does the inhibition read?
Its inhibition is -0.162% (inactive).

For CCN(CC(=O)Nc1cc(Cl)ccc1C)C(=O)CSCc1ccccc1, which inhibition is on record?
The inhibition was -0.344% (inactive).

How did the inhibition turn out when FC(F)(F)Oc1ccc(NC(=S)NCc2ccccc2)cc1 was run?
The inhibition was 2.02% (inactive).

How did the inhibition turn out when CCN(CC)S(=O)(=O)c1ccc(Cl)c(C(=O)NCCN2CCOCC2)c1 was run?
The inhibition was 34.1% (active).

For CC1Cc2ccccc2N1S(=O)(=O)c1cccc(C(=O)NCC(c2ccco2)N2CCCC2)c1 (stereo not drawn), which inhibition is on record?
Its inhibition is 1.18% (inactive).

COc1ccc(C)cc1NC(=O)Nc1ccccc1SC was tested. Which inhibition did it give?
The inhibition was -2.98% (inactive).

With CC(C)c1ccc(C=NNc2ccc([N+](=O)[O-])cn2)cc1 as the compound, how does the inhibition read?
The inhibition was -3.5% (inactive).

CCOCc1nnc(NC(=O)CCS(=O)(=O)Cc2ccccc2)s1 was tested. Which inhibition did it give?
The inhibition was -2.55% (inactive).

With Cc1cccc(NC(=O)c2cccc(S(=O)(=O)N3CCCC3)c2)n1 as the compound, how does the inhibition read?
The inhibition was -2.35% (inactive).

CCOc1ccc(-c2nc(C)sc2CC(=O)O)cc1 was tested. Which inhibition did it give?
The inhibition was -0.665% (inactive).

Which inhibition does the source give for Cc1c(NC(=O)CN(C)CC(=O)Nc2ccc(F)c(F)c2F)c(=O)n(-c2ccccc2)n1C here?
The inhibition was -3.99% (inactive).

Which inhibition does the source give for O=C(CNC(=O)c1ccc(F)cc1)c1ccccc1 here?
The inhibition was -6.34% (inactive).

How did the inhibition turn out when COc1cc(OC)c(C(=O)NCc2ccc3c(c2)OCO3)cc1OC was run?
Its inhibition is 81% (active).

C=CCn1c(COc2ccccc2F)nnc1SCC(=O)N1CC(=O)Nc2ccccc21 was tested. Which inhibition did it give?
The inhibition was 56% (active).

For Cc1ccc(C(=O)C[n+]2cc(-c3ccccc3)n3c2CCCCC3)cc1, which inhibition is on record?
The inhibition was -2% (inactive).

With CCc1cc(C(=O)Nc2nnc(C3CC3)s2)sc1C as the compound, how does the inhibition read?
The inhibition was -1.8% (inactive).

For COc1ccc(Cl)cc1C=CC=Nc1ccc(S(N)(=O)=O)cc1, which inhibition is on record?
The inhibition was 1.96% (inactive).

For COc1ccccc1C(=O)NCCC(=O)NCC(c1ccco1)N1CCCCC1 (stereo not drawn), which inhibition is on record?
Its inhibition is 2.93% (inactive).

CCCCn1c(=S)[nH]c2cc(S(=O)(=O)N3CCCCC3)ccc21 was tested. Which inhibition did it give?
The inhibition was 1.64% (active).

How did the inhibition turn out when CCOC(=O)c1nnn(-c2nc(OC)nc(N(C)C)n2)c1-c1ccccc1 was run?
Its inhibition is 14.6% (inactive).

With Cc1ccc(S(=O)(=O)NC2CCCCCC2)cc1 as the compound, how does the inhibition read?
The inhibition was 0.011% (inactive).

For Cc1cc(C)cc(C(=O)NCC(=O)OCC(=O)N2CCCCC2)c1, which inhibition is on record?
Its inhibition is -4.99% (inactive).

Which inhibition does the source give for COc1cccc2c1C(=O)c1c(O)c3c(c(O)c1C2=O)CC(O)(C(C)=NNC(=O)c1ccc(Cl)c(Cl)c1)CC3OC1CC(N)C(O)C(C)O1 (stereo not drawn) here?
The inhibition was -11.4% (inactive).

How did the inhibition turn out when COc1ccc(-c2ccc3c(c2)[C@@H]2C[C@H](N(C)S(=O)(=O)c4ccccc4)[C@H]([C@H](C)O)C(=O)N2CC3)cc1 was run?
Its inhibition is -5.77% (inactive).

How did the inhibition turn out when Cc1cc(C)c2c(-n3cccc3)c(NC(=O)OCc3ccccc3)sc2n1 was run?
The inhibition was -1.91% (inactive).

How did the inhibition turn out when Oc1[nH]c2ccccc2c1N=Nc1c(F)c(F)c(F)c(F)c1F was run?
The inhibition was -3.27% (inactive).

How did the inhibition turn out when NS(=O)(=O)c1ccc(CCNC(=O)c2ccc(Cl)c(S(=O)(=O)N3CCCCCC3)c2)cc1 was run?
Its inhibition is -16.5% (inactive).

With COc1cccc(/C=C/c2ccc3ccccc3n2)c1OC(C)=O as the compound, how does the inhibition read?
Its inhibition is -0.936% (inactive).

Which inhibition does the source give for O=C(Nc1cccc(S(=O)(=O)N2CCCCC2)c1)c1cncc(Br)c1 here?
The inhibition was 0.772% (inactive).

Which inhibition does the source give for COc1ccc2[nH]c3c(c2c1)CCN1C(=O)C(CC(=O)NCc2cccc(C(F)(F)F)c2)C[C@H](C(=O)N2CCOCC2)[C@@]31C (stereo partly drawn) here?
The inhibition was -2.83% (inactive).

With CSCC(NS(=O)(=O)c1ccc(C)cc1)C(=O)O (stereo not drawn) as the compound, how does the inhibition read?
Its inhibition is 2.04% (inactive).

For COc1ccccc1-c1nnc2n1N=C(c1ccc(OC(F)F)c(OCC3CC3)c1)CS2, which inhibition is on record?
The inhibition was -1.27% (inactive).

COc1ccc(C(=O)CSc2nnc(COc3ccccc3)n2Cc2ccco2)cc1 was tested. Which inhibition did it give?
The inhibition was -1.09% (inactive).

How did the inhibition turn out when O=C(Nc1ccccc1)Oc1cccc2cccnc12 was run?
The inhibition was -4.21% (inactive).

How did the inhibition turn out when COc1ccc(/C=C/C(=O)OCC(=O)N2CCN(S(=O)(=O)c3ccc(C)cc3C)CC2)cc1OC was run?
Its inhibition is 6.76% (inactive).

How did the inhibition turn out when COc1ccc(/C=C2/CCCc3ccccc3C2=O)cc1 was run?
The inhibition was 1.76% (inactive).

Which inhibition does the source give for O=C(CSc1nnc(CNC(=O)c2ccc(F)cc2)o1)Nc1ccc2c(c1)OCO2 here?
The inhibition was 74.1% (active).

Which inhibition does the source give for CCn1c(SCC(=O)Nc2ccc(S(=O)(=O)Nc3onc(C)c3C)cc2)nnc1-c1ccccc1 here?
The inhibition was 30.7% (active).

Which inhibition does the source give for COc1cc(/C=C2/C(=O)ON=C2C)ccc1OCc1ccccc1F here?
The inhibition was -3.18% (inactive).

Which inhibition does the source give for Cc1cc(O)ccc1-c1cnc2ccccc2n1 here?
Its inhibition is -0.904% (inactive).

With CN(C)S(=O)(=O)c1cccc(NC(=S)NCc2ccc3c(c2)OCO3)c1 as the compound, how does the inhibition read?
Its inhibition is -4.92% (inactive).
